PubChem BioAssay (NCI)
The panel holds about 79,000 compounds, 15% with a hit somewhere; the sample as a whole holds those more often. Activity calls are given as the source filed them. Rule as the data show it: active = growth inhibition above about 70%; inactive = the rest.

experiment: NCI Yeast Anticancer Drug Screen. Data for the rad50 strain (AID 155);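 also: 0% = growth of vehicle-only cultures of the same strain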; settings: S. cerevisiae rad50 strain growth inhibition; at 5.0 µM (retest, dose inferred, filed as 0.5); hits give high values
Method in brief: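 A DNA repair-deficient yeast mutant serves as the test organism; compound-induced growth inhibition is calculated against vehicle-treated cells.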

Structure (SMILES)	growth inhibition
CCCCCCCCc1ccc2c3ccccc3c3ccccc3c2c1	-9% (inactive)
O=C1C(=O)c2ccc(Br)cc2C(O)=C1C(c1ccccc1)c1ccccc1	29% (inactive)
CN(C)Cc1ccc2[nH]c3c(c2c1)CCCC3	4% (inactive)
COc1ccc(NC(=O)Nc2ccc(Cl)cc2)nn1	-1% (inactive)
CO/N=C/c1cc(NC(=S)c2ccoc2C)ccc1Cl	4% (inactive)
O=C(Sc1c(-c2ccccc2)c(=O)n(-c2ccccc2)c(=S)n1-c1ccccc1)c1cccs1	37% (inactive)
O=C1/C(=C/c2ccc(F)cc2)CNC/C1=C\c1ccc(F)cc1	12% (inactive)
O=c1cc2cccccc-2cc1O	-132% (inactive)
Oc1c(Br)cc(Br)cc1-c1ccccc1	0% (inactive)
C(=[CH]/[Sn]([c]1ccccc1)([c]1ccccc1)[c]1ccccc1)/c1ccccc1	96% (active)
CCCCCCCCCN1CCNC1=S	-5% (inactive)
O=C1C/C(=C\c2ccccc2)C(=O)c2ccccc2N1	0% (inactive)
CN(C)C(=O)Nc1ccc(Cc2ccc(NC(=O)N(C)C)cc2)cc1	-6% (inactive)
C=C1CC(C)(COc2ccc3c(C)c(Cl)c(=O)oc3c2)OC1=O (stereo not given)	23% (inactive)
CC[C@@]1(OP(=O)(O)O)C(=O)OCc2c1cc1n(c2=O)Cc2cc3ccccc3nc2-1	89% (active)
O=S(=O)(Sc1ccccc1)C(c1ccccc1)c1ccccc1	3% (inactive)
CCOC(=O)c1c(N)sc2c1CCCCC2	-160% (inactive)
CCCCCCCCCCCCCCNCCN	23% (inactive)
CCCN(CCC)CCNc1ccc(C)c2sc3ccccc3c(=O)c12	19% (inactive)
CC1CC2(C)ON=C(c3ccccc3)N2c2ccccc2S1 (stereo not given)	-25% (inactive)

Structure (SMILES)	growth inhibition
COc1ccc(N=NN2CCCC2)cc1	35% (inactive)
S=C(Nc1ccccc1)NC1CC2C=CC1CC2 (stereo not given)	-9% (inactive)
C=CCOC(=O)C(O)C(CC)CCCCC (stereo not given)	25% (inactive)
NC(=O)c1ccccc1C(=O)O	-6% (inactive)
CS(=O)(=O)c1cc(=O)c2ccccc2s1	6% (inactive)
O=C([O][Sb]([O]C(=O)C(Cl)(Cl)Cl)([c]1ccccc1)([c]1ccccc1)[c]1ccccc1)C(Cl)(Cl)Cl	12% (inactive)
CCCCCCCCCCCCCCCCCCOP(=O)([O-])OCC[N+](C)(C)C	14% (inactive)
Nc1ccc(SCCCc2c(N)nc(N)nc2N)cc1	-8% (inactive)
O=C1C=CC(=O)c2c1cc1ccccc1c2O	19% (inactive)
CCN(CC)CC(O)CNc1ccc(NCC(O)CCl)c2c1C(=O)c1ccccc1C2=O (stereo not given)	98% (active)
N#Cc1c(N)nc2c(N=Nc3ccccc3)c(N)nn2c1Nc1ccccc1	-2% (inactive)
CC(O)c1c2ccccc2cc2ccccc12 (stereo not given)	-17% (inactive)
Cc1ccccc1NC(=O)C1C(=O)N(c2ccccc2C)C(=O)/C1=N/O (stereo not given)	-21% (inactive)
O=Cc1ccc(-c2nccc3c2[nH]c2ccccc23)o1	23% (inactive)
C=CC(C)(CCC=C(C)C)OC(=O)Nc1ccccc1 (stereo not given)	19% (inactive)
Oc1ccc(-c2nnc(-c3ccc(Cl)cc3Cl)o2)cc1	6% (inactive)
C/C=C1\CC(C)(CC)C(C#N)(C#N)C(N)=C1C#N (stereo not given)	0% (inactive)
Cc1nc(-c2ccccc2)nc2c1nc(C(C)C)n2Nc1ccccc1	-2% (inactive)
Cc1csc2c1C(=O)c1ccsc1C2=O	54% (inactive)
COc1cc(Nc2ccc(Oc3ccc(O)cc3)cc2)c2ncccc2c1	6% (inactive)

same assay, conditions: S. cerevisiae rad50 strain growth inhibition; at 50.0 µM (retest, dose inferred, filed as 5.0); hits give high values

Structure (SMILES)	growth inhibition
CCCCCCCCc1ccc2c3ccccc3c3ccccc3c2c1	-12% (inactive)
O=C1C(=O)c2ccc(Br)cc2C(O)=C1C(c1ccccc1)c1ccccc1	60% (inactive)
CN(C)Cc1ccc2[nH]c3c(c2c1)CCCC3	96% (active)
COc1ccc(NC(=O)Nc2ccc(Cl)cc2)nn1	4% (inactive)
CO/N=C/c1cc(NC(=S)c2ccoc2C)ccc1Cl	0% (inactive)
O=C(Sc1c(-c2ccccc2)c(=O)n(-c2ccccc2)c(=S)n1-c1ccccc1)c1cccs1	92% (active)
O=C1/C(=C/c2ccc(F)cc2)CNC/C1=C\c1ccc(F)cc1	44% (inactive)
O=c1cc2cccccc-2cc1O	94% (active)
Oc1c(Br)cc(Br)cc1-c1ccccc1	99% (active)
C(=[CH]/[Sn]([c]1ccccc1)([c]1ccccc1)[c]1ccccc1)/c1ccccc1	88% (active)
CCCCCCCCCN1CCNC1=S	63% (inactive)
O=C1C/C(=C\c2ccccc2)C(=O)c2ccccc2N1	20% (inactive)
CN(C)C(=O)Nc1ccc(Cc2ccc(NC(=O)N(C)C)cc2)cc1	-32% (inactive)
C=C1CC(C)(COc2ccc3c(C)c(Cl)c(=O)oc3c2)OC1=O (stereo not given)	95% (active)
CC[C@@]1(OP(=O)(O)O)C(=O)OCc2c1cc1n(c2=O)Cc2cc3ccccc3nc2-1	92% (active)
O=S(=O)(Sc1ccccc1)C(c1ccccc1)c1ccccc1	72% (active)
CCOC(=O)c1c(N)sc2c1CCCCC2	-118% (inactive)
CCCCCCCCCCCCCCNCCN	29% (inactive)
CCCN(CCC)CCNc1ccc(C)c2sc3ccccc3c(=O)c12	99% (active)
CC1CC2(C)ON=C(c3ccccc3)N2c2ccccc2S1 (stereo not given)	98% (active)

Structure (SMILES)	growth inhibition
COc1ccc(N=NN2CCCC2)cc1	42% (inactive)
S=C(Nc1ccccc1)NC1CC2C=CC1CC2 (stereo not given)	-4% (inactive)
C=CCOC(=O)C(O)C(CC)CCCCC (stereo not given)	92% (active)
NC(=O)c1ccccc1C(=O)O	7% (inactive)
CS(=O)(=O)c1cc(=O)c2ccccc2s1	99% (active)
O=C([O][Sb]([O]C(=O)C(Cl)(Cl)Cl)([c]1ccccc1)([c]1ccccc1)[c]1ccccc1)C(Cl)(Cl)Cl	76% (active)
CCCCCCCCCCCCCCCCCCOP(=O)([O-])OCC[N+](C)(C)C	99% (active)
Nc1ccc(SCCCc2c(N)nc(N)nc2N)cc1	4% (inactive)
O=C1C=CC(=O)c2c1cc1ccccc1c2O	97% (active)
CCN(CC)CC(O)CNc1ccc(NCC(O)CCl)c2c1C(=O)c1ccccc1C2=O (stereo not given)	98% (active)
N#Cc1c(N)nc2c(N=Nc3ccccc3)c(N)nn2c1Nc1ccccc1	38% (inactive)
CC(O)c1c2ccccc2cc2ccccc12 (stereo not given)	72% (active)
Cc1ccccc1NC(=O)C1C(=O)N(c2ccccc2C)C(=O)/C1=N/O (stereo not given)	3% (inactive)
O=Cc1ccc(-c2nccc3c2[nH]c2ccccc23)o1	35% (inactive)
C=CC(C)(CCC=C(C)C)OC(=O)Nc1ccccc1 (stereo not given)	-13% (inactive)
Oc1ccc(-c2nnc(-c3ccc(Cl)cc3Cl)o2)cc1	80% (active)
C/C=C1\CC(C)(CC)C(C#N)(C#N)C(N)=C1C#N (stereo not given)	-9% (inactive)
Cc1nc(-c2ccccc2)nc2c1nc(C(C)C)n2Nc1ccccc1	20% (inactive)
Cc1csc2c1C(=O)c1ccsc1C2=O	97% (active)
COc1cc(Nc2ccc(Oc3ccc(O)cc3)cc2)c2ncccc2c1	31% (inactive)
